# A3A deaminase: blocks human APOBEC3A ssDNA deamination; P31941; recombinant A3A, FAM/TAMRA ssDNA deamination fluorescence; inhibition, % at 20 µM; actives 0.41% (n = 330,000);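 active = at least 40% inhibition at 20 µM here, with at most 30% in a related deaminase screen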;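 note: plate controls were A3A with DMSO for no effect and wells lacking A3A enzyme for full effect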
# Target sequence (P31941 whole entry, looked up): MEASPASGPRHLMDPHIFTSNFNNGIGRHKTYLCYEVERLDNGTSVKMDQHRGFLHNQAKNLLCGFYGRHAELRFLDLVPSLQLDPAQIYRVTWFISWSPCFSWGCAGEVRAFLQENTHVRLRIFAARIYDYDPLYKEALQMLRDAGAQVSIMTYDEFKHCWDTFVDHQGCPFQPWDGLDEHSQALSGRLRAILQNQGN
# Cardio protect: protects H9c2 cardiomyocytes from peroxide injury; actives 0.63% (n = 360,000); protection from H2O2 cell death, % at 20 µM; H2O2 injury protection, ATPLite, 2 h;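 active = compounds giving at least 50% protection of heart cells from peroxide-induced death in the single-dose screen, raw or plate-pattern-corrected value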;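 note: 0% = DMSO wells with peroxide and 100% = DMSO wells without peroxide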
# A3G deaminase: APOBEC3G (human) deaminase inhibition | Q9HC16 | recombinant A3G, ssDNA deamination FAM/TAMRA fluorescence | inhibition, % at 20 µM | actives 0.28% (n = 330,000) | AID 493012;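 active = inhibition of at least 40% at 20 µM, with no more than 30% in the related APOBEC3A deaminase screen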;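 note: plate controls were DMSO wells with A3G for no effect and wells lacking A3G enzyme for full effect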
# Target sequence (Q9HC16 whole entry, looked up): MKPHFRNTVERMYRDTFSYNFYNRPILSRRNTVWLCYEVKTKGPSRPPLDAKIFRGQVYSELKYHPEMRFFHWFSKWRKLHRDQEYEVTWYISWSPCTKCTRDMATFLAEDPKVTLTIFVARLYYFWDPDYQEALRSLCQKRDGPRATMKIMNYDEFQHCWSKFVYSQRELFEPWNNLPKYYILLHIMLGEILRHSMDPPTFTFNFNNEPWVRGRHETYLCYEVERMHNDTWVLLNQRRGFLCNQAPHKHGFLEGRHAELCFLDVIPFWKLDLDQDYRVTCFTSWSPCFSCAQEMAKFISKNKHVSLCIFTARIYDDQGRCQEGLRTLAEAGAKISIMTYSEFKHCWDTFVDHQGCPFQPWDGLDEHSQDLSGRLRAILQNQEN
# NadD inh: NadD (S. aureus) enzyme inhibition | purified NadD enzyme, colorimetric absorbance read-out | actives 0.78% (n = 360,000) | inhibition, % at 20 µM | AID 602399; in the data active = inhibition above about 26%
# PfG6PD inh: PfG6PD (Plasmodium falciparum) enzyme inhibition. PfGluPho enzyme, NADPH resazurin-diaphorase fluorescence. inhibition, % at 20 µM. actives 0.78% (n = 350,000). AID 504690;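 active = inhibition reaching at least a set limit at 20 µM in the primary screen, cut at about 59% in these data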;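 note: 0% = DMSO wells with substrate and 100% = DMSO wells lacking glucose-6-phosphate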
# H9c2 TAG inh: triacylglycerol accumulation inhibition; AID 651582; H9c2 cells, Nile Red lipid (TAG) fluorescence; cells loaded with 200 µM oleic acid; actives 0.66% (n = 230,000); inhibition, % at 12.5 µM;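 active = pattern-corrected inhibition of lipid staining of at least 50% with the nuclear-stain viability signal not falling by more than 50%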;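 note: 0% = DMSO wells and 100% = triacsin C control wells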
# Numbers without * were called inactive; / = no result shown; ! = not active in a repeat. The list is not random: actives were taken first. Their share in the collection is about 2.9%.
SMILES,A3A deaminase,Cardio protect,A3G deaminase,NadD inh,PfG6PD inh,H9c2 TAG inh
CC(=O)Nc1cc(-c2ccccc2)cn2c(-c3cccc(C(C)=O)c3)cnc12,/,51*,/,-6,/,2
Cc1cc(C)c(S(=O)(=O)/N=C2\C=CC(=O)C(Cl)=C2)c(C)c1,7,-1,7,47*,21,/
COc1ccc2[nH]c(=O)c(CN(Cc3ccco3)C(c3nnnn3Cc3ccccc3)C(C)C)cc2c1 (stereo not drawn),0,51*,1,7,-31,/
Cc1nc2c(OCc3cccc(Cl)c3)cccn2c1N(C)Cc1cccs1,/,-8,/,3,/,-27
O=c1[nH]c2cc(NCCO)c([N+](=O)[O-])cc2[nH]1,6,18,3,-14,3,-2
O=C(CCc1nc2ccccc2c(=O)[nH]1)OCc1nnc(-c2ccccc2)o1,-4,75*,-7,4,7,/
COCCCn1c(C)nc2c(c1=O)c1nc3ccccc3nc1n2CCc1ccccc1,-2,58*,-4,-7,19,33
Cc1ccc(NC(=O)CSc2nc(-c3ccco3)cc(C(F)(F)F)n2)cc1C,0,-10,-5,7,-12,/
CC(C)c1cccc(C(C)C)c1NC(=O)CN1CCCC1,-4,5,-8,-6,-9,/
COc1ccc(CC(N)c2csc(NC(=O)c3cc(C(C)(C)C)nn3Cc3ccccc3)n2)cc1 (stereo not drawn),/,-29,/,21,/,112*
COCCN(C(=O)CSc1nc(N)cc(=O)[nH]1)c1c(N)n(Cc2ccccc2)c(=O)[nH]c1=O,3,1,-9,0,-11,-6
Oc1ccc(/C=N/N(c2ccccc2)c2ccccc2)c(O)c1O,5,17,-4,37*,/,/
CCOc1cc2c(c3c1C(c1ccccc1)N(S(=O)(=O)c1ccc(C)cc1)C3)C(=O)C=CC2=O (stereo not drawn),/,-15,/,46*,/,/
CCN(CC)c1ccc2cc(-c3nnc(-c4ccncc4)o3)c(=O)oc2c1,/,65*,/,12,20,/
COc1cc2oc3cc(C#Cc4ccc(N)cc4)ccc3c(=O)c2cc1OC,1,72*,4,9,1,12
COc1ccc(N(CC(=O)NC2CCS(=O)(=O)C2)S(=O)(=O)c2ccc(Cl)c(Cl)c2)cc1 (stereo not drawn),4,10,-11,-5,4,4
Cc1nn(-c2ccccc2)c(C)c1C(=O)OCC(=O)N1c2ccccc2NC(=O)C1(C)C,9,99*,-1,-4,-12,12
Cc1cc(C)nc(SCC(=O)N/N=C/c2cccn2-c2ccc(O)cc2)n1,22,3,3,0,-5,12
Cc1ccc2nc(SCc3nc4ccccc4c(=O)[nH]3)[nH]c2c1,-3,58*,-9,0,14,-1
Cc1ccc(NC(=O)CSc2nc3c(c(=O)[nH]2)CCC3)c(C)c1,-2,2,-4,0,-14,/
CN1CC(=O)N(CC(=O)Nc2ccc(N3CCOCC3)cc2)C1=O,7,-9,-1,-3,-14,3
NC1=NC(=Nc2ccc(Cl)cc2)c2ccccc21,-3,3,-6,-1,6,4
Cc1sc2ncnc(N/N=C/c3ccccc3O)c2c1C,/,54*,/,5,-2,/
COc1ccc(/C=C2\SC(=S)N(CCCC(=O)NNC(=O)c3ccccc3O)C2=O)cc1,3,40,-1,38*,-49,-18
CCn1c(/C=C/c2ccc(O)c(O)c2)nc2ccccc2c1=O,2,70*,1,10,20,-6
SMILES,A3A deaminase,Cardio protect,A3G deaminase,NadD inh,PfG6PD inh,H9c2 TAG inh
COc1ccccc1CCNC(=O)c1ccc(Br)s1,2,-9,23,0,15,/
COc1ccc(CCNC(=O)c2ccc3nc(-c4ccco4)c(-c4ccco4)nc3c2)cc1OC,74,25,84,47*,62*,12
NC(=S)n1[nH]c(-c2ccc([N+](=O)[O-])cc2)c(N=Nc2ccc(O)cc2)c1=O,6,13,0,54*,-3,16
COc1cc(C(=S)N2CCN(c3ccccc3Cl)CC2)cc(O)c1O,-3,85*,-1,13,26,-1
O=C(c1cc(=O)[nH]c2ccccc12)N1CCN(S(=O)(=O)c2ccc3ccccc3c2)CC1,1,103*,-5,4,-12,6
O=C(N/N=C/c1cccc2ccccc12)c1ccncc1,-7,7,-8,-4,23,-3
COc1cc(/C=C2/C(=O)N(c3ccc(C)c(C)c3)N=C2C)cc([N+](=O)[O-])c1O,0,6,-7,-4,-12,/
C#CCOCCOCCOCCNc1nc(N2CCN(C(=O)CCCCCCCCCCNC(=O)[C@H](CCCCN)n3cc(C)nn3)CC2)nc(N2CCN(C(=O)CCCCCCCCCCNC(=O)[C@H](CCCN=C(N)N)n3cc(C[C@@H](C)CC)nn3)CC2)n1,1,/,1,/,60*,/
CCOC(=O)C1=C(COC(=O)/C=C/c2ccc(F)cc2)NC(=O)NC1C (stereo not drawn),/,45*,/,2,-7,19
CSc1ncnc2c1ncn2CCCNCCc1ccccn1,/,13,/,5,9,1
CCC(NC(=O)c1ccccc1NC(=O)C(C)(C)C)C(=O)N1CC(C)OC(C)C1 (stereo not drawn),-1,4,3,1,-2,-3
Cc1cccc(-n2c(SCc3cc(=O)n4ccsc4n3)nc3ccccc3c2=O)c1,2,67*,-4,8,11,20
CSCCC1NC(=O)C(C(C)=NNC(N)=O)=C1O (stereo not drawn),/,0,/,-4,0,6
COCCn1cnc2c(c1=O)c1nc3ccccc3nc1n2/N=C/c1cccc(OC)c1,-1,52*,-1,-5,10,27
O=C(Nc1ccccc1[N+](=O)[O-])OCC=Cc1ccccc1,/,-8,/,0,12,0
Nc1ccc(C#Cc2ccc3c(=O)c4ccccc4oc3c2)cc1,-2,-7,-13,14,-2,-10
COc1ccc(/C=C/c2nc(S(=O)(=O)c3ccccc3)c(N(C)C)o2)cc1,-6,-1,-4,-8,10,/
Clc1ccc(C2[C@H]3CN(CC4CCCCC4)[C@H](c4ccccc4)C34CC2(c2ccccc2)C4)cn1 (stereo partly drawn),-2,-16,1,13,6,-30
Nc1ccc2nc(-c3cccs3)[nH]c2c1,1,66*,2,14,-5,/

# Screening results as filed in PubChem BioAssay.
